Assay outcomes from PubChem.
HT1080-NT tox = kills 2HG-producing HT-1080-NT fibrosarcoma cells; hit rate 1.6% among 360,000; HT-1080-NT fibrosarcoma viability, CellTiter-Glo ATP luminescence, 48 h; Potency, µM (series often up to 46.1 µM), inactives show at the top dose activity, negative = less viability, most hits filed as cytotoxic;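 further: NT is the 2HG producing partner of a matched IDH1 knockdown line; 0% = DMSO-treated cells and -100% = media-only wells without cells; nearly all actives have a fitted effect of over 55% in size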
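HT-1080-NT; 750 cells/well; 5% FBS RPMI; 48 h compound, 37 degrees C; CellTiter-Glo luminescence; curve fitting and curve-class assignment.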
HT1080 IDH1KD tx = toxicity to HT-1080 IDH1 knockdown cells (counter line); Potency, µM (highest dose often 46.1 µM), for inactives: top-dose activity, negative = toxicity, most hits filed as cytotoxic; hit rate 2% among 360,000; HT-1080 IDH1 knockdown viability, ATP luminescence, 48 h;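 further: 0% = DMSO wells and -100% = cell-free medium wells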
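HT-1080-IDH1KD cells (IDH1 knocked down), 750/well in RPMI with 5% FBS, treated with compound 48 h at 37 degrees C. Viability by CellTiter-Glo luminescence, normalised to DMSO and no-cell wells; concentration-response curves classed.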
ATXN2 expr inh = ATXN2 expression inhibition; HEK-293 ATXN2-luciferase reporter, luminescence, 24 h; hit rate 0.72% among 360,000; AID 1745845; Potency, µM (titrated, usually from 57 µM), inactives show at the top dose activity change, negative = inhibition, hits mostly inhibitors; further: on the % scale 0 is the no-effect control and ±100 the full control effect; nearly all actives have a fitted effect of over 55% in size
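ATXN2-luciferase reporter cells (luciferase flanked by upstream and downstream ATXN2 gene portions) were treated 24 h at 37 °C with compounds at up to 57 uM. SteadyGlo luminescence gave expression; GF-AFC fluorescence gave viability.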
TGFb inhibitor = blocks TGF-b signaling. AID 588855. Potency, µM (top dose mostly 46.1 µM), for inactives: top-dose activity, negative = inhibition, usual class: inhibitors. hit rate 1.2% among 410,000. HepG2 CAGA-GFP TGF-b/SMAD3 reporter, GFP fluorescence, 18 h; TGF-beta stimulated, 500 pg/mL final; further: on the % scale 0 is the no-effect control and ±100 the full control effect; nearly all actives have a fitted effect of over 65% in size
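TGF-beta reporter screen: HEPG2 CAGA-GFP, 1% FBS, 500 pg/mL TGF-beta final, 18 h; per-cell GFP summed per well; curves fitted and categorized by class.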
HepG2 tox-1 = counter-screen for TGF-b inhibitors: cytotoxicity in HepG2 cells | Potency, µM (highest dose often 46.1 µM), without a hit: top-dose activity change, negative = cytotoxicity, hits mostly cytotoxic | HepG2 CAGA-GFP viability, ATP luminescence, 18 h | hit rate 0.76% among 410,000
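HepG2 CAGA-GFP cells (1000/well, DMEM with 1% FBS) received compound, then TGF-beta at 500 pg/mL final, and were incubated 18 hours at 37 degrees C. Viability was read by CellTiter-Glo luminescence. Media-only wells were set as complete cell-killing and DMSO as no toxicity.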
S2 tox = viability counter-screen for ATXN expression inhibitors; Potency, µM (titrated, usually from 56.7 µM), most hits filed as cytotoxic; AID 651635; S2 cells (HEK-293 line with an ATXN2-luciferase reporter) viability, CellTiter-Fluor protease fluorescence, 24 h; hit rate 0.49% among 400,000; further: nearly all actives have a fitted effect of over 40% in size
TGFb confirm = confirmation of TGF-b signaling inhibitors in HepG2 reporter cells; shares compounds with TGFb inhibitor; HepG2 CAGA-GFP TGF-b reporter, GFP fluorescence, 18 h; cells stimulated with TGF-beta, 500 pg/mL; Potency, µM (top dose mostly 46.1 µM), for inactives: top-dose activity, negative = inhibition, usual class: inhibitors; hit rate 63% among 1,600; AID 720534; further: on the % scale 0 is the no-effect control and ±100 the full control effect; nearly all actives have a fitted effect of over 65% in size
HepG2 tox-2 = counter-screen for TGF-b inhibitors: cytotoxicity in HepG2 cells; shares compounds with TGFb inhibitor; HepG2 CAGA-GFP viability, ATP luminescence, 18 h; cells stimulated with TGF-beta, 500 pg/mL; Potency, µM (doses to about 46.1 µM), for inactives: at the highest dose activity, negative = cytotoxicity, hits mostly inhibitors; hit rate 27% among 1,600; further: on the % scale 0 is the no-effect control and ±100 the full control effect; nearly all actives have a fitted effect of over 70% in size
TGFb CCL64 inh = orthogonal confirmation of TGF-b inhibitors in CCL64 cells; shares compounds with TGFb inhibitor; CCL64 CAGA-GFP reporter, TGF-b stimulated, GFP fluorescence, 18 h; Potency, µM (series often up to 46.1 µM), for inactives: at the highest dose activity, negative = inhibition, usual class: inhibitors; hit rate 41% among 1,600; AID 720536; further: nearly all actives have a fitted effect of over 65% in size
COP TGFb inh = TGF-b inhibition validated with COP promoter; shares compounds with TGFb inhibitor; HepG2 COP-GFP TGF-b reporter, GFP fluorescence, 18 h; cells stimulated by added recombinant TGF-beta; Potency, µM (titrated, usually from 46.1 µM), for inactives: at the highest dose activity, negative = inhibition, actives largely listed as inhibitors; hit rate 3% among 1,600; further: nearly all actives have a fitted effect of over 70% in size
An asterisk follows results filed as active; i = inactive; ? = inconclusive; · = no result given; [ ] = dose if it differs, or a comment. Only some compounds are listed: those with a hit (about 3.8% of all), similar ones and a draw of the others. The call rests on the fitted dose curve; in most records, active means well fitted curve in the direction sought with a large enough effect; inconclusive means small, poorly fitted or top-dose-only effect, or another doubt; inactive means no such curve, though single readings can be large; an effect the other way counts as inactive or inconclusive. Potency means the concentration at half of the fitted maximal effect.

SMILES	HT1080-NT tox	HT1080 IDH1KD tx	ATXN2 expr inh	TGFb inhibitor	HepG2 tox-1	S2 tox	TGFb confirm	HepG2 tox-2	TGFb CCL64 inh	COP TGFb inh
O=C(Nc1ccc(N2CCN(C(=O)c3ccc(Cl)cc3)CC2)cc1)c1ccc([N+](=O)[O-])o1	10µM*	2.6µM*	-8%[11.3 µM]	7.1µM*	13µM*	?	6.5µM*	16µM*	?	?
CCCCN(C(=O)c1cccc2c(=O)c(C)c(-c3ccccc3)oc12)c1ccccc1	-22%	?	?	14µM*	-9%	i	10µM*	?	?	41%
O=C(c1cc(-n2cnnc2)ccc1Cl)N1CCN(c2nc(-c3ccccc3)cs2)CC1	?	?	?	11µM*	-5%	i	8.2µM*	-30%	?	12%
CCOc1ccc(/C=N/NC(=O)c2ccccc2NC(=O)c2ccc(OC)cc2)cc1	-22%	-17%	5%	4%	-51%	i	·	·	·	·
CCC(C)NC(=O)C(=O)Nc1c2c(nn1-c1ccccc1)CS(=O)(=O)C2 (configuration not stated)	·	·	3%	16%	7%	i	·	·	·	·
OCCN1C[C@H](O)[C@@H](O)[C@H](O)[C@@H]1CO	·	·	12%	·	·	·	·	·	·	·
COCCN1CC(=O)N(c2cccc(C)c2C)C(c2ccc(Cl)cc2)C1=O (configuration not stated)	12%	19%	-1%	1%	0%	i	·	·	·	·
COc1ccc(S(=O)(=O)n2nc(-c3ccc(Cl)cc3)cc2N)cc1	18µM*	18µM*	-34%	13µM*	-18%	?	?	?	?	32%
COc1ccc(NC(=O)N(C)C[C@H]2Oc3c(NC(=O)c4nc5ccccc5s4)cccc3C(=O)N([C@@H](C)CO)C[C@H]2C)cc1	-15%	-3%	?	11µM*	-6%	·	?	-22%	18µM*	38%
CCN(CC)S(=O)(=O)c1ccc(C(=O)N2CC(=O)Nc3ccc(F)cc3C2c2ccccc2)cc1 (configuration not stated)	·	·	-1%	14%	-2%	?	·	·	·	·
CCOc1ccc(C2C(=O)N(C3CCCCCC3)CC(=O)N2CCc2ccccc2)cc1OC (configuration not stated)	·	·	·	-1%	-22%	·	·	·	·	·
C/C(=N/NC(=O)c1ccccn1)c1ccncc1	6%	10%	9%	20%	1%	i	·	·	·	·
